Assay results as given in PubChem BioAssay AID1159580 (chemical genetic matrix, 2015).
About 2,000 (36%) of roughly 5,500 compounds were called active. Not shown: some 18% with an inconclusive outcome. Rule as the data show it: active = normalized growth mostly below about 0.91 (no sharp cut-off); inconclusive = no clear call, values can overlap the other calls; inactive = mostly above about 0.92. Some of the results follow.

Test: chemical genetic growth profiling, strain panel (AID 1159580);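 also: tested at 20 µM; growth read once vehicle control cultures reached saturation at 30 °C; 1 = growth at the plate median or of vehicle wells; lower values mean less growth of the strain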
Settings: growth OD

Measured: normalized growth

CCOC(=O)[C@H](CCc1ccccc1)N[C@@H](C)C(=O)N1CCC[C@H]1C(=O)O
inactive: S. cerevisiae deletion strains, locus YJR075W, strain HOC1, active compounds read low 1.01 | S. cerevisiae deletion strains, locus YKL009W, strain mrt4, active compounds read low 1.04 | S. cerevisiae deletion strains, locus YKL068W, active compounds read low 0.998 | S. cerevisiae deletion strains, locus YKL085W, strain MDH1 (second series), active compounds read low 1 | S. cerevisiae deletion strains, locus YKL085W, strain MDH1, active compounds read low 1 | S. cerevisiae deletion strains, locus YKL160W, strain elf1, active compounds read low 0.988 | S. cerevisiae deletion strains, locus YKL190W, strain CNB1, active compounds read low 0.998 | S. cerevisiae deletion strains, locus YKR001C, strain vps1, active compounds read low 1.02 | S. cerevisiae deletion strains, locus YKR026C, strain gcn3, active compounds read low 1 | S. cerevisiae deletion strains, locus YKR091W, strain srl3, active compounds read low 0.994 | S. cerevisiae deletion strains, locus YLL001W, strain dnm1, active compounds read low 0.981 | S. cerevisiae deletion strains, locus YLL026W, active compounds read low 0.989 | S. cerevisiae deletion strains, locus YLL041C, strain sdh2, active compounds read low 1.01 | S. cerevisiae deletion strains, locus YLR027C, strain aat2, active compounds read low 0.985 | S. cerevisiae deletion strains, locus YLR039C, strain RIC1, active compounds read low 1 | S. cerevisiae deletion strains, locus YLR058C, strain SHM2, active compounds read low 1.01 | S. cerevisiae deletion strains, locus YLR102C, strain apc9, active compounds read low 1.02 | S. cerevisiae deletion strains, locus YLR113W, strain HOG1, active compounds read low 1.05 | S. cerevisiae deletion strains, locus YLR221C, strain rsa3, active compounds read low 0.975 | S. cerevisiae deletion strains, locus YLR258W, strain gsy2, active compounds read low 0.992 | S. cerevisiae deletion strains, locus YLR262C, strain YPT6 (second series), active compounds read low 0.998 | S. cerevisiae deletion strains, locus YLR262C, strain YPT6, active compounds read low 1.03 | S. cerevisiae deletion strains, locus YLR268W, strain sec22, active compounds read low 1.01 | S. cerevisiae deletion strains, locus YLR320W, strain mms22, active compounds read low 0.984 | S. cerevisiae deletion strains, locus YLR330W, strain CHS5, active compounds read low 1 | S. cerevisiae deletion strains, locus YLR342W, strain FKS1 (second series), active compounds read low 1 | S. cerevisiae deletion strains, locus YLR342W, strain FKS1, active compounds read low 0.994 | S. cerevisiae deletion strains, locus YLR357W, strain rsc2, active compounds read low 0.938 | S. cerevisiae deletion strains, locus YLR370C, strain arc18, active compounds read low 0.994 | S. cerevisiae deletion strains, locus YLR371W, strain rom2, active compounds read low 1.02 | S. cerevisiae deletion strains, locus YLR384C, strain iki3, active compounds read low 1 | S. cerevisiae deletion strains, locus YLR418C, strain cdc73, active compounds read low 1.01 | S. cerevisiae deletion strains, locus YML016C, strain PPZ1, active compounds read low 1.01 | S. cerevisiae deletion strains, locus YML032C, strain rad52, active compounds read low 1.02 | S. cerevisiae deletion strains, locus YML120C, strain ndi1, active compounds read low 1.03 | S. cerevisiae deletion strains, locus YML124C, strain tub3, active compounds read low 1.01 | S. cerevisiae deletion strains, locus YMR058W, strain fet3, active compounds read low 1.01 | S. cerevisiae deletion strains, locus YMR078C, strain ctf18, active compounds read low 1.01 | S. cerevisiae deletion strains, locus YMR125W, strain sto1, active compounds read low 0.991 | S. cerevisiae deletion strains, locus YMR129W, active compounds read low 1.01 | S. cerevisiae deletion strains, locus YMR205C, strain PFK2, active compounds read low 0.973 | S. cerevisiae deletion strains, locus YMR223W, strain ubp8, active compounds read low 1.02 | S. cerevisiae deletion strains, locus YMR231W, strain pep5, active compounds read low 0.988 | S. cerevisiae deletion strains, locus YMR263W, strain SAP30, active compounds read low 1.01 | S. cerevisiae deletion strains, locus YMR307W, strain GAS1, active compounds read low 1.02 | S. cerevisiae deletion strains, locus YNL067W, strain RPL9B, active compounds read low 1.01 | S. cerevisiae deletion strains, locus YNL071W, strain lat1, active compounds read low 1.01 | S. cerevisiae deletion strains, locus YNL128W, strain TEP1, active compounds read low 1.02 | S. cerevisiae deletion strains, locus YNL183C, strain NPR1, active compounds read low 0.973 | S. cerevisiae deletion strains, locus YNL209W, strain ssb2, active compounds read low 0.986 | S. cerevisiae deletion strains, locus YNL233W, strain BNI4, active compounds read low 1 | S. cerevisiae deletion strains, locus YNL248C, strain rpa49, active compounds read low 1.03 | S. cerevisiae deletion strains, locus YNL250W, strain rad50, active compounds read low 1.01 | S. cerevisiae deletion strains, locus YNL271C, strain bni1, active compounds read low 1.02 | S. cerevisiae deletion strains, locus YNL298W, strain CLA4, active compounds read low 1.04 | S. cerevisiae deletion strains, locus YNL307C, strain MCK1, active compounds read low 1.04 | S. cerevisiae deletion strains, locus YNL322C, strain KRE1 (second series), active compounds read low 0.963 | S. cerevisiae deletion strains, locus YNR049C, strain mso1, active compounds read low 1 | S. cerevisiae deletion strains, locus YNR052C, strain pop2, active compounds read low 1.01 | S. cerevisiae deletion strains, locus YOL006C, strain TOP1, active compounds read low 1.04 | S. cerevisiae deletion strains, locus YOL012C, strain htz1 0.639 | S. cerevisiae deletion strains, locus YOL147C, strain pex11, active compounds read low 1.01 | S. cerevisiae deletion strains, locus YOR001W, strain rrp6, active compounds read low 1 | S. cerevisiae deletion strains, locus YOR061W, strain CKA2, active compounds read low 1.01 | S. cerevisiae deletion strains, locus YOR069W, strain VPS5, active compounds read low 0.992 | S. cerevisiae deletion strains, locus YOR070C, strain gyp1, active compounds read low 0.963 | S. cerevisiae deletion strains, locus YOR080W, strain dia2, active compounds read low 0.997 | S. cerevisiae deletion strains, locus YOR083W, strain WHI5, active compounds read low 0.934 | S. cerevisiae deletion strains, locus YOR106W, strain vam3, active compounds read low 0.977 | S. cerevisiae deletion strains, locus YOR136W, strain idh2, active compounds read low 1.02 | S. cerevisiae deletion strains, locus YOR144C, strain elg1, active compounds read low 1.01 | S. cerevisiae deletion strains, locus YOR184W, strain ser1, active compounds read low 1.04 | S. cerevisiae deletion strains, locus YOR231W, strain MKK1, active compounds read low 1.04 | S. cerevisiae deletion strains, locus YOR265W, strain rbl2, active compounds read low 0.992 | S. cerevisiae deletion strains, locus YOR270C, strain vph1, active compounds read low 0.999 | S. cerevisiae deletion strains, locus YOR290C, strain snf2, active compounds read low 0.988 | S. cerevisiae deletion strains, locus YOR316C, strain cot1, active compounds read low 1.02 | S. cerevisiae deletion strains, locus YPL051W, strain arl3, active compounds read low 0.954 | S. cerevisiae deletion strains, locus YPL078C, strain atp4, active compounds read low 0.993 | S. cerevisiae deletion strains, locus YPL106C, strain sse1, active compounds read low 0.922 | S. cerevisiae deletion strains, locus YPL240C, strain hsp82, active compounds read low 0.994 | S. cerevisiae deletion strains, locus YPL241C, strain CIN2, active compounds read low 0.999 | S. cerevisiae deletion strains, locus YPL256C, strain CLN2, active compounds read low 1.05 | S. cerevisiae deletion strains, locus YPR119W, strain clb2, active compounds read low 1.02 | S. cerevisiae deletion strains, locus YPR141C, strain kar3, active compounds read low 1.01 | S. cerevisiae deletion strains, locus YPR163C, strain tif3, active compounds read low 1.02 | S. cerevisiae deletion strains, locus YPR167C, strain met16, active compounds read low 1.02 | S. cerevisiae deletion strains, strain wtn01, active compounds read low 1.01 | S. cerevisiae strains, strain wild type, active compounds read low 1
